# Source: PubChem
# Pf growth 48h – Primary qHTS for delayed death inhibitors of the malarial parasite plastid, 48 hour incubation | P. falciparum luciferase growth in erythrocytes, 48 h | Potency, µM (titrated, usually from 28.7 µM), for the others: at the top dose activity change, negative = inhibition, usual class: inhibitors | hit rate 5.9% among 310,000 | AID 504832, 2011; note: potency is the fitted concentration of half-maximal effect; % is set by controls: 0 for no effect and ±100 for the full control effect
#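 Luciferase-expressing P. falciparum in infected erythrocytes (2% hematocrit, 0.1% parasitemia final) in RPMI 1640/0.5% Albumax were exposed to compound for 48 hours at 37 C, 5% CO2; growth read as luminescence.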
# Pf growth 96h – Primary qHTS for delayed death inhibitors of the malarial parasite plastid, 96 hour incubation | P. falciparum luciferase reporter growth, 96 h | Potency, µM (top dose mostly 28.7 µM), for inactives: at the highest dose activity change, negative = inhibition, hits mostly inhibitors | hit rate 6.9% among 320,000 | AID 504834, 2011; note: potency is the fitted concentration of half-maximal effect; % is set by controls: 0 for no effect and ±100 for the full control effect
#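 Infected RBCs, 2% Hct / 0.05% parasitemia final; luciferase-reporter P. falciparum; cpd 96 h, 37 C, 5% CO2; luciferase detection reagent; luminescence.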
# HCMV inh – qHTS Assay for inhibitors of the human cytomegalovirus (HCMV); HFF cells, HCMV-luciferase reporter, 72 h; hits give low values; activity change, negative = inhibition, % at 57.5 µM; hit rate 4.5% among 410,000; AID 1259415, 2018; in the data active = activity change below about -60%; inconclusive = no clear call, values can overlap the other calls; inactive = above about -39%; note: % is set by controls: 0 for no effect and ±100 for the full control effect
#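 Screen run at 2 compound doses on HFFs infected with reporter HCMV, MOI 1 PFU/cell. Luciferase activity from cell lysates at 72 h post infection gave inhibition relative to buffer-only and Salinomycin wells.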
# HCV inhibitor – qHTS Assay for Inhibitors of Hepatitis C Virus (HCV). Huh7.5.1 HCVcc-Cre infection, luciferase reporter, 44 h. Potency, µM (highest dose often 41.8 µM), for the others: at the highest dose activity change, negative = inhibition, usual class: inhibitors. hit rate 3.4% among 340,000; note: potency is the fitted concentration of half-maximal effect; % is set by controls: 0 for no effect and ±100 for the full control effect
#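 Compounds are dispensed onto cells plated 4 h earlier at 1,000 per well, with HCVcc-Cre virus (about 0.5 moi) added next. Following 44 h of culture, luminescent signal is measured for 15 sec after 15 min with substrate at room temperature.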
# SARS PLP yeast – qHTS of Yeast-based Assay for SARS-CoV PLP | S. cerevisiae expressing SARS-CoV PLpro, growth rescue | Potency, µM (doses to about 32.9 µM), inactives show at the top dose activity, positive = growth rescue, usual class: activators | hit rate 0.19% among 330,000; calls by dose curve; note: potency is the fitted concentration of half-maximal effect; 0% is about no effect; nearly all actives have a fitted effect of over 55% in size
# Sm TGR block – qHTS Assay for the Inhibitors of Schistosoma Mansoni Peroxiredoxins | hit rate 3% among 360,000 | Schistosoma mansoni thioredoxin glutathione reductase (TGR), Q962Y6 | purified TGR, DTNB reduction, TNB absorbance 405 nm | Potency, µM (doses to about 114 µM), for the others: at the top dose activity change, negative = inhibition, hits mostly inhibitors; note: potency is the fitted concentration of half-maximal effect; % is set by controls: 0 for no effect and ±100 for the full control effect; nearly all actives have a fitted effect of over 60% in size
#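 First, TGR (20 nM dispensed) and NADPH were mixed with compound. Second, a 15 min room-temperature incubation followed. Third, further NADPH and then DTNB were added to start the reaction. Finally, TNB absorbance was monitored kinetically.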
# * hit, by the source's call; ? = inconclusive; nt = no result given; ! = a repeat was not active; [ ] = dose if it differs, or a comment. Sampled rows, rich in hits. Any-hit rate of the full collection: about 15%. Unless noted, calls come from the whole dose curve; as a rule, active = well fitted curve in the direction sought with a large enough effect; inconclusive = small, poorly fitted or top-dose-only effect, or another doubt; inactive = no such curve, though single readings can be large; an effect the other way counts as inactive or inconclusive.
SMILES,Pf growth 48h,Pf growth 96h,HCMV inh,HCV inhibitor,SARS PLP yeast,Sm TGR block
CN1CCN(S(=O)(=O)c2ccc(NC(=O)COc3ccccc3)cc2)CC1,?,?,-36.4,23.8%,2.4%,1.6%
O=C1c2ccccc2C(Nc2ccc3c(c2)OCO3)N1Cc1ccco1 (stereo not drawn),-12.9%,?,-20.3,-16.8%,3.8%,-18.3%
O=C(O)C1=C[C@H](c2ccc(F)cc2)C[C@H](OCCCCO)O1,-1.4%,2.7%,8.2,16.7%,-1.7%,?
COc1cc(C(=O)NCC(=O)N2CCN(S(=O)(=O)c3ccccc3C(F)(F)F)CC2)cc(OC)c1OC,nt,nt,27.9,1.1%,4.3%,nt
CCCC[C@]12Cc3cc(OC)c(OC)cc3C(O1)C1=C(O2)C(=O)c2ccccc2C1=O,1.35µM*,26.3%[5.75 µM],nt,nt,-2.0%[6.58 µM],?
COc1ccc(Cc2nnc(Nc3ccccc3OC)[nH]c2=O)cc1,?,-4.7%,-23.9,2.82µM*,5.7%,10.2%
CCS(=O)(=O)N1CCN(c2ccc(C(=O)NC34CC5CC(CC(C5)C3)C4)cc2[N+](=O)[O-])CC1,5.86µM*,5.86µM*,-23.2,33.0%,5.8%,-0.9%
Cc1ccc(-c2sc(-c3cccnc3)nc2CC(=O)O)cc1,?,-18.9%,-35.3,10.2%,-2.1%,39.8µM*
CCOC(=O)N/N=C/c1ccccc1F,104.5%,264.3%,55.7,17.4%,0.3%,-21.3%
CCOC(=O)c1cccc(NC(=O)CC(c2ccc(F)cc2)N2Cc3ccccc3C2=O)c1 (stereo not drawn),nt,nt,7.2,nt,nt,-4.5%
CCn1c(O)c(N=NC(=O)c2ccc(CSc3nncn3C)cc2)c2ccccc21,10.4µM*,11.7µM*,?,?,16.9%,2.9%
O=C(CSc1nc2ccccc2o1)N1c2ccccc2Sc2ccc(C(F)(F)F)cc21,13.1µM*,?,-2.9,?,-1.9%,0.9%
CS(=O)CCC(NS(=O)(=O)c1ccccc1)C(=O)O (stereo not drawn),?,9.28µM*,26.3,-17.8%,9.2%,3.6%
Cn1nc(C(F)(F)F)c2cc(NC(=O)OCc3ccc(F)cc3)sc21,-30.7%,?,-35.2,10µM*,-31.8%,13.4%
Cc1ccc(NC(=O)C(C)N2CCCC2)cc1Cl (stereo not drawn),-18.2%[5.75 µM],55.2%,?,1.9%,-1.2%,4.2%
Cc1ccc(C(=O)NC(=S)Nc2c(C)ccc3nsnc23)cc1,-15.7%,18.1%,41.6,-13.4%,12.6µM*,?
COc1ccc(Nc2cc(C)nc3ncnn23)cc1,nt,nt,98.5,-5.2%,nt,nt
CCc1ccc(NC(=O)Nc2ccc3c(c2)N(C)C(=O)CS3)cc1,nt,?,-69.4*,-22.3%,7.4%,4.3%
COc1ccc(OCC(=O)OCC(=O)c2ccc(OC)c(F)c2)cc1,27.4%,-1.4%,27.3,10.2%,-0.2%,6.8%
COc1ccc(C2=Nn3c(nnc3-c3ccccc3OC)SC2)cc1OCC1CC1,nt,nt,-84.0*,nt,11.5%,nt
CCNC(=O)C1(C)CCN(C(=O)c2ccc(-c3ccccc3)cc2)C1 (stereo not drawn),nt,nt,33.9,nt,nt,nt
CC(C)c1ccc(O)c(NC(=O)c2cccnc2)c1,nt,10.4µM*,-23.1,-2.0%,-8.0%,-16.5%
O=C(CCC(=O)c1ccc(F)cc1)NC1CCCN(Cc2ccccc2F)C1 (stereo not drawn),1.0%,13.1µM*,7.3,-8.5%,0.4%,-26.1%
O=[N+]([O-])c1cccc(CN2CC=C(c3ccc(F)cc3)CC2)c1,-5.9%,10.4µM*,-12.4,-16.4%,-2.5%,29.8%
COc1ccccc1/C=C/C=N/n1c(C)nnc1C,23.2%,?,8.4,?,-0.8%,-26.9%
SMILES,Pf growth 48h,Pf growth 96h,HCMV inh,HCV inhibitor,SARS PLP yeast,Sm TGR block
CS(=O)(=O)N(CC(=O)N1CCN(Cc2ccccc2)CC1)c1cccc(F)c1,11.9%,20.1%,6.9,4.3%,2.3%,-0.1%
COc1ccccc1Cn1c(SCC#N)nc2cc(C(=O)N3CCC4(CC3)OCCO4)ccc2c1=O,?,9.28µM*,-16.3,?,4.0%,4.9%
Cc1ccc(NC(=O)CSc2nnc(C3CC3)n2C)cc1S(=O)(=O)N1CCCCC1,13.1µM*,?,-0.7,?,5.4%,-2.5%
CCOc1cc(CNCC(C)C)cc(Cl)c1OCc1ccccc1,13.1µM*,5.22µM*,?,?,-1.5%,nt
COc1ccc(Nc2cc(Nc3cc(OC)c(OC)c(OC)c3)ncn2)cc1,?,6.0%,-89.9*,?,-1.0%,8.3%
CCCOc1ccc(NC(=O)CC2Nc3ccccc3NC2=O)cc1 (stereo not drawn),0.9%,?,-32.2,-1.9%,-1.2%,6.1%
CCC(=O)c1ccc(OCc2ccccc2)c(OC)c1,236.9%,?,97.4,?,-13.0%,7.2%
Cc1ccc(CCC(=O)Nc2cc(Cl)ccc2Cl)o1,7.8%,-0.4%,-97.3*,-24.0%,-6.5%,-24.9%
CC(C)Oc1ccc(S(=O)(=O)N2CCCCC2)cc1NC(=O)C1=NN(c2ccccc2)C(=O)CC1,nt,nt,-22.4,nt,nt,nt
CCc1nnc(NC(=O)c2nc(S(C)(=O)=O)ncc2Cl)s1,nt,nt,-12.2,nt,nt,?
C#CCOCCOCCOCCNc1nc(N2CCOCC2)nc(N2CCN(C(=O)[C@H](CCCCN)n3cc(CN)nn3)CC2)n1,nt,nt,10.0,31.2%,-4.6%,nt
COc1ccc(-c2oc3ccccc3c2C(=O)OCc2ccc(O)cc2)cc1,142.7%,47.2%,21.5,?,1.9%,8.3%
O=C(Nc1ccc(Oc2cccc(C(F)(F)F)c2)nc1)c1cccs1,1.65µM*,?,-60.9*,?,-4.2%,11.3%
O=[N+]([O-])c1ccccc1CN1CC=C(c2ccc(F)cc2)CC1,8.7%,-26.2%,-2.8,2.0%,2.3%,-2.3%
Cc1ccccc1CSc1ccc(S(=O)(=O)N2CCCC2)cn1,nt,nt,-5.9,?,-6.2%,nt
Cc1nc2cc(F)ccc2n1C1CCN(C(=O)c2ccc(F)cc2F)CC1,?,?,-4.7,?,1.8%,11.9%
C[C@H]1Cn2cnc(C(=O)N3CCN(c4ccccc4)CC3)c2C(=O)N1,nt,nt,-9.8,nt,nt,nt
